Test results: PubChem BioAssay
Several values for one entry are separate records, joined by “and”; a condition that tells them apart may be missing. Equal entries are not always repeated. Inconclusive results are not listed. Activity calls are given as the source filed them. Unless noted, how the calls were made is not given here.

Legend:
[1] = reducers of polyQ inclusions in PC12 cells, cell-based, NGF-treated PC12, GFPQ80 (AID 1614); conditions: PC12 NGF-treated GFP-polyQ80 inclusion reduction;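 further: lower means fewer inclusions and 0 means no inclusions at all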
[2] = circadian clock period modulators, cell-based, LOPAC library, luminescence reporter (AID 2774); conditions: circadian reporter cells, at 7 µM, actives lie on both sides;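 further: values are relative to mean of DMSO wells on each plate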
[3] = tested on: Hepatitis C virus NS3 helicase; experiment: HCV NS3 helicase inhibitors, primary screen, biochemical, fluorescence polarization, LOPAC1280 library (AID 687035; in the data active means inhibition above about 37%); conditions: Purified HCV NS3 helicase, Cy5-dT15 ssDNA binding fluorescence polarization; stronger effect = higher value; concentration not given here
[4] = Cy5 fluorescence quenching or enhancement artefacts, artefact control for HCV NS3 helicase inhibitor project, biochemical, LOPAC1280 (AID 687037); conditions: Cy5-DNA-NS3h complex fluorescence interference counterscreen
[5] = Cy5 fluorescence interference with SSB-bound oligo, artefact control for HCV NS3 helicase inhibitor project, biochemical, NIH Clinical Collection, E. coli SSB (AID 743268)
[6] = tested on: Hepatitis C virus NS3 helicase; experiment: HCV NS3 helicase inhibitors, primary screen, biochemical, fluorescence polarization, NIH Clinical Collection (AID 743270); conditions: NS3 helicase binding to Cy5-dT15 DNA, stronger effect = higher value, concentration not given here
[7] = target: Single-stranded DNA-binding protein (Escherichia coli (strain K12)) (UniProt P0AGE0); experiment: E. coli SSB displacement from DNA, counter-screen for HCV NS3 helicase inhibitor project, biochemical, fluorescence polarization, NIH Clinical Collection (AID 743271; in the data active means inhibition above about 28%); conditions: stronger effect = higher value, concentration not given here
[8] = fluorescence interference in NS3h assay format, artefact control for HCV NS3 helicase inhibitor project, biochemical, NIH Clinical Collection (AID 743272); conditions: fluorescence interference counterscreen, stronger effect = lower value;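 further: HCV NS3 helicase with a Cy5 labelled single stranded DNA probe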
[9] = tested on: Aerobactin synthetase IucA (Klebsiella pneumoniae); experiment: IucA aerobactin synthetase inhibitors, biochemical, Tocris library, absorbance (AID 1345561); conditions: purified IucA enzyme assay, absorbance (OD) read-out; stronger effect = lower value;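 tested at 8 µM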;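 further: 100% = enzyme without compound and 0% = no enzyme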
[10] = growth inhibition of DIPG glioma cells, dose response, cell-based, SU-DIPG-XVII, MIPE5.0, CellTiter-Glo, qHTS (AID 1347060; cut-off not given, nearly all actives have AC50 up to about 26 µM;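 on AC50: cells exposed to compound for 48 hours before viability readout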); conditions: SU-DIPG-XVII viability, CellTiter-Glo ATP luminescence
[11] = growth inhibition of DIPG glioma cells, dose response, cell-based, SU-DIPG-XIII, MIPE5.0, CellTiter-Glo, qHTS (AID 1347064; cut-off not given, nearly all actives have AC50 up to about 23 µM;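 on AC50: cells exposed to compound for 48 hours before the viability read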); conditions: SU-DIPG-XIII viability, CellTiter-Glo ATP luminescence
[12] = viability loss in pontine glioma line – cell-based, SU-DIPG-XXV, MIPE5.0, CellTiter-Glo, qHTS, dose response (AID 1347065; cut-off not given, nearly all actives have AC50 up to about 26 µM;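 further: cells exposed to compound for 48 hours before ATP readout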); conditions: CellTiter-Glo ATP luminescence
[13] = SU-DIPG-VI glioma cell viability, MIPE4.0 library, CellTiter-Glo luminescence, qHTS (AID 1347066; cut-off not given, nearly all actives have AC50 up to about 30 µM;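 further: cells exposed to compound for 48 hours before readout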); conditions: CellTiter-Glo ATP luminescence
[14] = JHH-DIPG-1 glioma cell viability, MIPE5.0 library, CellTiter-Glo luminescence, qHTS (AID 1347067; cut-off not given, nearly all actives have AC50 up to about 26 µM;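 further: cells exposed to compound for 48 hours before readout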); conditions: JHH-DIPG-1 glioma viability, CellTiter-Glo ATP luminescence
[15] = viability rescue of complex I mutant cybrids, primary screen, cell-based, galactose medium, ATP luminescence (AID 1645843;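 active means z-score of at least 1.8 in each of two replicates, scored against plate mean and spread of sample wells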;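 further: positive z means more ATP and so rescue of galactose-driven cybrid death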); conditions: complex I mutant cybrid cells, 72 h, stronger effect = higher value
[16] = growth inhibition of DIPG glioma cells, dose response, cell-based, SU-DIPG-XIII, MIPE4.0, CellTiter-Glo, qHTS (AID 1347061; cut-off not given, nearly all actives have AC50 up to about 37 µM;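 further: cells exposed to compound for 48 hours before readout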); conditions: SU-DIPG-XIII viability, CellTiter-Glo ATP luminescence
[17] = MDA-MB-436 breast carcinoma cell growth inhibition, synergistic combos for chromothripsis tumors, BGB or cisplatin combos (AID 1671458); conditions: MDA-MB-436 breast carcinoma growth inhibition, drug combinations, stronger effect = higher value;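 further: cells exposed for 96 hours; 0% = vehicle DMSO and 100% = killing by high DMSO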
[18] = growth inhibition of BT084 medulloblastoma cells, cell-based, ICGC_MB145, cisplatin and BGB IC40 combos (AID 1671461; in the data active means inhibition above about 80%;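 further: cells exposed to drugs for 96 hours; 0% = vehicle DMSO and 100% = high DMSO full killing control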); conditions: drug combinations, stronger effect = higher value
[19] = growth inhibition of RCMB18 medulloblastoma cells, cell-based, cisplatin and BGB IC40 combos (AID 1671462; in the data active means inhibition above about 80%;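 further: cells exposed to compound for four days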); conditions: stronger effect = higher value
[20] = growth inhibition of CRL1545 osteosarcoma cells, cell-based, cisplatin and BGB IC20 combos (AID 1671464; in the data active means inhibition above about 80%;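 further: cells exposed to compound for 96 hours before readout; 0% = vehicle DMSO and 100% = high DMSO killing control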); conditions: stronger effect = higher value

CCC1(c2ccccc2)C(=O)NCNC1=O
2: inclusion score [1]
inactive: period change [2] -0.19 h | inhibition [3] 1% | fluorescence ratio (interference) [4] 1 | fluorescence ratio [5] 1.04 | inhibition [6] -2.27% | inhibition [7] -0.48% | fluorescence ratio [8] 0.97 | remaining activity [9] 91.8% | outcome [10] | outcome [11] | outcome [12] | outcome [13] | outcome [14] | z-score [15] 1.15 and 0.365 and 1.9

Clc1cccc(Cl)c1NC1=NCCN1
inactive: period change [2] 0.005 h | inhibition [3] -4% | fluorescence ratio (interference) [4] 1 | fluorescence ratio [5] 1.05 | inhibition [6] -2.77% | inhibition [7] -2.41% | fluorescence ratio [8] 1.02 | remaining activity [9] 106% | outcome [16] | outcome [13]
2: inclusion score [1]

CC[C@H]1CN2CCc3cc(OC)c(OC)cc3[C@@H]2C[C@@H]1C[C@H]1NCCc2cc(OC)c(OC)cc21
active: AC50 [10] 263 nM | AC50 [11] 166 nM | AC50 [12] 417 nM | AC50 [13] 20900 nM | AC50 [14] 833 nM
inactive: period change [2] 0 h | inhibition [3] 2% | fluorescence ratio (interference) [4] 1 | z-score [15] -0.955

CCN(CC)CCCC(C)Nc1ccnc2cc(Cl)ccc12 (stereo not drawn)
inactive: period change [2] 0.02 h | inhibition [3] -3% | fluorescence ratio (interference) [4] 1 | outcome [11] | outcome [12] | outcome [14] | z-score [15] -1.02 and -1.18
2: inclusion score [1]
active: AC50 [16] 8.33 nM

CCCCCN=C(N)N/N=C/c1c[nH]c2ccc(OC)cc12
inactive: inhibition [6] 8.32% | inhibition [7] 7.6% | fluorescence ratio [8] 0.88 | outcome [16] | outcome [13]
active: fluorescence ratio [5] 0.7 | AC50 [10] 13200 nM | AC50 [11] 13200 nM | AC50 [12] 14800 nM

CC(C)NCC(O)c1ccc(O)c(O)c1 (stereo not drawn)
2: inclusion score [1]
inactive: period change [2] -0.07 hour and 0.21 hour | inhibition [3] -3% | fluorescence ratio (interference) [4] 1 | fluorescence ratio [5] 1.01 | inhibition [6] -5% | inhibition [7] -0.48% | fluorescence ratio [8] 0.95 | remaining activity [9] 108% | outcome [10] | outcome [11] | outcome [12] | outcome [13] | outcome [14]

CCC(C)(C)C(=O)O[C@H]1C[C@@H](C)C=C2C=C[C@H](C)[C@H](CC[C@@H]3C[C@@H](O)CC(=O)O3)[C@H]21
inactive: fluorescence ratio [5] 1.04 | inhibition [6] -1.36% | inhibition [7] 6.39% | fluorescence ratio [8] 0.92 | remaining activity [9] 114% | outcome [16] | z-score [15] -1.4 and -0.73 and -0.85

Nc1nc2c(ncn2COCCO)c(=O)[nH]1
-21.3% and -10.7%: inhibition ([17]; measured here: BGB combination, at 5 µM)
-28.4% and 4.2%: inhibition ([19]; measured here: BGB IC40 combination, at 0.05 µM)
-21.5% and -6.99%: inhibition ([19]; single agent, at 5 µM)
-47.5% and -0.282%: inhibition ([17]; measured here: cisplatin combination, at 0.5 µM)
-1.08% and -21.3%: inhibition ([18]; measured here: BGB IC40 combination 0.05 uM, at 0.05 µM)
-16.8% and -20.6%: inhibition ([19]; cisplatin combo, at 5 µM)
-38.1% and -22.9%: inhibition ([20]; single agent, at 5 µM)
-35.4% and 12.7%: inhibition ([19]; measured here: combination with cisplatin, at 0.5 µM)
2: inclusion score [1]
-59.2% and 3.53%: inhibition ([20]; single agent, at 0.05 µM)
-36.3% and -17.4%: inhibition ([17]; measured here: cisplatin combination, at 5 µM)
-12.5% and -17.2%: inhibition ([18]; cisplatin combination, at 0.5 µM)
-6.79% and -8.03%: inhibition ([18]; cisplatin combination, at 5 µM)
-17.4% and -24.8%: inhibition ([20]; measured here: with BGB IC20 combination, at 0.5 µM)
-51.3% and -21.4%: inhibition ([20]; measured here: with cisplatin IC20 combination, at 0.5 µM)
-28% and -11%: inhibition ([17]; measured here: BGB combination, at 0.5 µM)
-0.642% and -9.5%: inhibition ([18]; single agent, at 5 µM)
inactive: period change [2] -0.035 h | inhibition [3] -2% | fluorescence ratio (interference) [4] 1 | remaining activity [9] 117% | outcome [10] | outcome [16] | outcome [12] | outcome [14] | inhibition ([17]; at 0.5 µM) -28.5% and -3.5% | inhibition ([18]; at 0.5 µM) -21.3% and -1.95% | inhibition ([19]; at 0.5 µM) -24.6% and -1.99% | inhibition ([20]; at 0.5 µM) -37.7% and -21.2%
